Assay results published in ChEMBL document CHEMBL4808148, “HDAC6 screening dataset using tau-based substrate in an enzymatic assay yields selective inhibitors and activators” (2021).
In all, about 5,600 compounds went through this assay and about 390 (7%) showed an effect of 50% or more. For the sample, strong results were picked, then their nearest neighbours and some compounds at random. Non-standard residues stand in square brackets, D forms with d. Residues, ends and D or L forms follow the SMILES beside them. dPhe(4-Cl) = N[C@H](Cc1ccc(Cl)cc1)C(=O)O; d2Nal = N[C@H](Cc1ccc2ccccc2c1)C(=O)O; dCit = NC(=O)NCCC[C@@H](N)C(=O)O; d3Pal = N[C@H](Cc1cccnc1)C(=O)O

Legend:
[1] = biological target: T1, Protein deacetylase HDAC6 (Homo sapiens) (UniProt Q9UBN7); details: at 10 µM
T1 sequence (whole entry): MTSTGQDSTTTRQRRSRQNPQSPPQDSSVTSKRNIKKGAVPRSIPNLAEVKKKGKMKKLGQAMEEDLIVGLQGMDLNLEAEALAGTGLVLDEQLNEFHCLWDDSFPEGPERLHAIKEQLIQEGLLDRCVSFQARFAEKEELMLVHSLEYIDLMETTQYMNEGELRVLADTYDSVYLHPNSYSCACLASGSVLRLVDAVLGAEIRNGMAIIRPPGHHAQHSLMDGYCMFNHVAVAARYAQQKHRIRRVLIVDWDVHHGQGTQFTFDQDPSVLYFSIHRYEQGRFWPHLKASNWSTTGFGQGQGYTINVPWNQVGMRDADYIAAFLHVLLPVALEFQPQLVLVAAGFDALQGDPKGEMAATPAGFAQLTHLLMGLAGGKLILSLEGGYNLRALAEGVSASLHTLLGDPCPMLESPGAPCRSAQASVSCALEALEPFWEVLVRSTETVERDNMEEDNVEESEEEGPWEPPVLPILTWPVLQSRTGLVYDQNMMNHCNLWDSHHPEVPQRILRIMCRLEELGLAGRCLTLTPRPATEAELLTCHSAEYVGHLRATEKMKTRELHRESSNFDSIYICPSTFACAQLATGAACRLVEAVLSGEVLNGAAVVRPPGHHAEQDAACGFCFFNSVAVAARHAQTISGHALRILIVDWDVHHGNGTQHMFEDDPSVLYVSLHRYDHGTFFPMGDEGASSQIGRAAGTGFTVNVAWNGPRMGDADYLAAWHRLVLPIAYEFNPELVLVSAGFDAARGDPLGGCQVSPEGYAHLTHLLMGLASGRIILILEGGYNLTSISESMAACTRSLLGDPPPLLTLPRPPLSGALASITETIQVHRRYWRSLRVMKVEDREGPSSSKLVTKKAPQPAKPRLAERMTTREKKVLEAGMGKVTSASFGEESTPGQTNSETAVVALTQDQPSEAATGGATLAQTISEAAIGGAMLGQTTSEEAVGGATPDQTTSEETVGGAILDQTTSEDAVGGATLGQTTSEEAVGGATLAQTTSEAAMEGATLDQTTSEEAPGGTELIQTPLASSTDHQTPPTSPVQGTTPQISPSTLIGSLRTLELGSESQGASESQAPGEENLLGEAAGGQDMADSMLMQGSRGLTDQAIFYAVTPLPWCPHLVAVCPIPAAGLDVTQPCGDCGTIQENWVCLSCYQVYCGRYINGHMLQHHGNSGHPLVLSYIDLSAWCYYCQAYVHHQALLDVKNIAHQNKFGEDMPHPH

[2] = biological target: Protein deacetylase HDAC6 (Homo sapiens) (UniProt Q9UBN7); details: at 10 µM; remark: listed apart in the source

Compound	inhibition [1]	inhibition [2]
Cn1nccc1Nc1nccc(-c2ccn([C@H](CO)c3ccc(Cl)c(F)c3)c(=O)c2)n1	26.5%	–
COc1ccc(C(=O)N2CCCc3cc(C4=NNC(=O)SC4C)ccc32)cc1OC (stereo unspecified)	7.12%	–
CC(C)(C)c1ccc(-c2nc3c(N4CCN(Cc5ccc6nccnc6c5)CC4)cccc3[nH]2)cc1	110%	–
CC(C)CN(C[C@@H](O)[C@H](Cc1ccccc1)NC(=O)O[C@H]1CCOC1)S(=O)(=O)c1ccc(N)cc1	1.38%	–
CN(C)c1ccc(/C=C2\C(=O)Nc3ccccc32)cc1	101%	–
CNC(=O)c1ccc2c(c1)NC(=O)/C2=C(\Nc1cccc(CN(C)C)c1)c1ccccc1	23.6%	–
BLEOMYCIN SULFATE, CHEMBL6067493	–	23.1%
Nc1ccc(S(=O)(=O)O)cc1	9.02%	–
COc1ccc2[nH]c(SCc3ncc(C)c(OC)c3C)nc2c1	62.8%	–
C=C1/C(=C\C=C2/CCC[C@]3(C)[C@@H]([C@H](C)/C=C/[C@@H](O)C4CC4)CC[C@@H]23)C[C@@H](O)C[C@@H]1O	1.78%	–
C=CCN(C)CCCCCCOc1ccc(C(=O)c2ccc(Br)cc2)c(F)c1	8.93%	–
Cc1cc(N2CCCCC2)nc2ccccc12	12.2%	–
O=C(CCCCCCC(=O)NO)NO	99.2%	–
CC(=O)c1cc2c(o1)C(=O)c1ccccc1C2=O	25.7%	–
CCCNC(=O)N1N=C(c2ccc(N)cc2)c2cc3c(cc2C1C)OCO3 (stereo unspecified)	26.2%	–
O=C(O)CCC(=O)c1ccc(-c2ccccc2)cc1	58.7%	–
COc1ccc(S(=O)(=O)Nc2cccnc2Nc2ccc(O)cc2)cc1	34.3%	–
CCN1CCCC1CNC(=O)c1cc(S(=O)(=O)CC)c(N)cc1OC (stereo unspecified)	-7.98%	–
Nc1ccncc1N	42.8%	–
CC(C)(C)c1ccc(NC(=O)N2CCN(c3ncccc3Cl)CC2)cc1	24.7%	–
O=S(=O)(NC1CCNCC1)c1cc(S(=O)(=O)c2ccccc2)ccc1C(F)(F)F	-7.14%	–
N#Cc1cc2c(OCC(O)CN3CCN(C(c4ccccc4)c4ccccc4)CC3)cccc2[nH]1 (racemic)	3.02%	–
CN1CCN(CCc2ccc(Cl)c(Cl)c2)CC1	0.9%	–

Compound	inhibition [1]	inhibition [2]
COc1cc(OC)c2c(=O)[nH]c(-c3cc(C)c(OCCO)c(C)c3)nc2c1	80.1%	–
FLUPENTIXOL, CHEMBL6066864	–	88.9%
Cc1cccc(C)c1NC(=O)CC12CCCN1CCC2	-8.45%	–
O=C(NC1CCNCC1)c1n[nH]cc1NC(=O)c1c(Cl)cccc1Cl	42.4%	–
CC1(C)C(=O)N=C2C1=C(O)C(=O)c1ccccc12	24.8%	–
CC(=O)N[C@H](Cc1ccc2ccccc2c1)C(=O)N[C@H](Cc1ccc(Cl)cc1)C(=O)N[C@H](Cc1cccnc1)C(=O)N[C@@H](CO)C(=O)N[C@@H](Cc1ccc(O)cc1)C(=O)N[C@H](CCCNC(N)=O)C(=O)N[C@@H](CC(C)C)C(=O)N[C@@H](CCCNC(=N)N)C(=O)N1CCC[C@H]1C(=O)N[C@H](C)C(N)=O (Ac-[d2Nal][dPhe(4-Cl)][d3Pal]SY[dCit]LRP[dA]-NH2)	30.9%	–
O=c1cc(-c2ccccc2)oc2cc(O)c(O)c(O)c12	99.6%	–
CCc1[nH]c(=O)[nH]c1C(=O)c1ccncc1	-6.73%	–
C[C@H](NC(=O)/C(C#N)=C/c1ccc(O)c(O)c1)c1ccccc1	30.1%	–
Clc1ccc2c(NCCNc3ccnc4cc(Cl)ccc34)ccnc2c1	14.9%	–
CN(C)CCOC1=Cc2ccccc2Sc2ccc(Cl)cc21	96.6%	–
CNCCC=C1c2ccccc2C=Cc2ccccc21	15.7%	–
Cc1c(NC(=O)N2CCOCC2)ccc2c1c1ccccc1n2C(C)C	21.6%	–
COc1cc(OC)cc(N(CCNC(C)C)c2ccc3ncc(-c4cnn(C)c4)nc3c2)c1	-0.23%	–
Cc1c(C(=O)NC2CCCCC2)sc2nc3ccc(N)cc3n12	49.8%	–
CYANOCOBALAMIN, CHEMBL2110563	–	-2.71%
COc1cc2nc(N3CCC(N4CCCCC4)CC3)nc(NC3CCCCCC3)c2cc1OC	0.07%	–
Cc1ccccc1/N=N/c1ccc(NC(=O)c2ccnn2C)c(C)c1	36.7%	–
O=C(O)CCNc1cc(N2CCc3ccccc3CC2)nc(-c2cccnc2)n1	-1.98%	–
CC(=O)Oc1c(C)cc(OCC(O)CNC(C)C)c(C)c1C (stereo unspecified)	28.4%	–
OC[C@H]1O[C@@H](Oc2cc3c(O)cc(O)cc3[o+]c2-c2ccc(O)c(O)c2)[C@H](O)[C@@H](O)[C@@H]1O	27.8%	–
COc1cc(C(=O)NC2CCN(C)CC2)c(F)cc1Nc1ncc2c(n1)N(C1CCCC1)CC(F)(F)C(=O)N2C	2.87%	–
COc1cc2nccc(Oc3ccc(NC(=O)Nc4ccc(F)cc4F)c(F)c3)c2cc1OC	10.8%	–
